Most compounds without a hit are left out; they make up all but 11% or so of the library.
Pf growth 48h: Primary qHTS for delayed death inhibitors of the malarial parasite plastid, 48 hour incubation; hit rate 5.9% among 310,000; Potency, µM (series often up to 28.7 µM), without a hit: top-dose activity change, negative = inhibition, most hits filed as inhibitors; P. falciparum luciferase growth in erythrocytes, 48 h; AID 504832, 2011; also: % is scaled to controls: 0 for no effect and ±100 for the full control effect
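Luminescence readout; reporter = integrated firefly luciferase in P. falciparum. RBC culture at 2% hematocrit, 0.1% parasitemia final, 37 C/5% CO2; decreased signal taken as growth inhibition.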
Pf growth 96h: Primary qHTS for delayed death inhibitors of the malarial parasite plastid, 96 hour incubation; P. falciparum luciferase reporter growth, 96 h; Potency, µM (top dose mostly 28.7 µM), without a hit: at the top dose activity change, negative = inhibition, most hits filed as inhibitors; hit rate 6.9% among 320,000; AID 504834, 2011; also: % is scaled to controls: 0 for no effect and ±100 for the full control effect
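Plates of compound plus infected erythrocytes (2% hematocrit, 0.05% parasitemia final) incubate 96 hours, 37 C, 5% CO2. Detection reagent added; reduced luminescence from the parasites' luciferase reporter flags inhibition.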
NS1 function inh: qHTS Assay for Inhibitors of Influenza NS1 Protein Function. Potency, µM (doses to about 46.1 µM), for inactives: at the highest dose activity, positive = more growth. hit rate 0.4% among 270,000; calls by dose curve; also: actives are rising curves; nearly all actives have a fitted effect of over 50% in size
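In this qHTS, NS1 from influenza A is expressed in budding yeast, where it slows growth. Cells are switched from glucose to 2% galactose medium (pH 6.0, -URA), treated with compound, and growth recovery is read at OD600.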
AMA1 RON2 block: qHTS for Inhibitors of AMA1-RON; Towards Development of Antimalarial Drug Lead: Primary Screen; Plasmodium falciparum AMA1 (3D7) - RON2 peptide interaction; AlphaScreen AMA1-biotinylated RON2 peptide binding; Potency, µM (series often up to 58.2 µM), without a hit: at the highest dose activity change, negative = inhibition, usual class: inhibitors; hit rate 0.2% among 360,000; AID 720542, 2013;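 also: 0% = vehicle wells and -100% = peptide control; nearly all actives have a fitted effect of over 45% in size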
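AMA1 (3D7) with his tag at 25 nM final met compounds first, then biotinylated RON2 peptide at 25 nM; detection used donor plus acceptor beads, 10 µg/mL apiece, read by AlphaScreen after 30 min at room temperature.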
Sm TGR inh: qHTS Assay for the Inhibitors of Schistosoma Mansoni Peroxiredoxins | Schistosoma mansoni thioredoxin glutathione reductase (TGR), Q962Y6 | purified TGR, DTNB reduction, TNB absorbance 405 nm | Potency, µM (titrated, usually from 114 µM), without a hit: at the top dose activity change, negative = inhibition, actives largely listed as inhibitors | hit rate 3% among 360,000 | AID 485364, 2010; also: % is scaled to controls: 0 for no effect and ±100 for the full control effect; nearly all actives have a fitted effect of over 60% in size
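TGR 20 nM + NADPH 100 uM (dispensed conc.), cpd preinc 15 min RT; start with NADPH (500 uM addition) then DTNB (15 mM addition). Kinetic TNB absorbance, 405 nm filter. Four-parameter Hill fit across titration.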
The depositor's hits bear a star; u = inconclusive; x = no result shown; [ ] = another dose, or the depositor's remark. Unless noted, calls follow the shape of the dose curve; as a rule, active = well fitted curve in the direction sought with a large enough effect; inconclusive = small, poorly fitted or top-dose-only effect, or another doubt; inactive = no such curve, though single readings can be large; an effect the other way counts as inactive or inconclusive. Potency is read from the fitted curve at half-maximal effect.

SMILES	Pf growth 48h	Pf growth 96h	NS1 function inh	AMA1 RON2 block	Sm TGR inh
Cc1ccc(S(=O)(=O)N(Cc2n[nH]c(=S)n2-c2ccccc2)c2ccccc2)cc1	2.33µM*	u	4.6%	65.6%	-17.3%
CCN(CC)CCn1c2c(c(SCC(=O)Nc3cccc(C(C)=O)c3)nc1=O)CCCC2	u	u	x	-24.2%	44.7µM*
Cc1cccc(NC(=S)N2CCN(S(=O)(=O)c3ccccc3)CC2)c1	u	-1.0%	8.8%	-6.7%	4.1%
Cc1cccc(N(C(=O)c2snc(C(N)=O)c2N)C(C(=O)NCC2CCCO2)c2ccc(N(C)C)cc2)c1C (stereo unspecified)	u	7.38µM*	2.8%	1.3%	7.4%
C=CCn1cnc2c(c1=O)c1nc3ccccc3nc1n2/N=C/c1ccccn1	-4.0%	1.85µM*	-31.4%	-2.5%	0.0%
Cc1nn2c(=O)cc(COC(=O)c3ccco3)nc2s1	x	x	x	x	-0.5%
CNc1oc(-c2ccc(C)cc2)nc1P(=O)(c1ccccc1)c1ccccc1	0.117µM*	14.7µM*	3.0%	-11.5%	-10.3%
COC(=O)C1C(c2ccc(OC)c(OC)c2)NC(c2ccc(OC)c(OC)c2)C(C(=O)OC)S1(=O)=O (stereo unspecified)	-20.0%	u	13.8%	-8.8%	20µM*
Cc1nnc(SCC(=O)Nc2cc(C(F)(F)F)ccc2N2CCOCC2)o1	-6.9%	x	-3.0%	2.0%	-5.4%
O=C(NCc1ccccn1)c1cc2n(n1)C(C(F)(F)F)CC(c1ccco1)N2 (stereo unspecified)	-10.0%	x	1.6%	11.9%	39.8µM*
COc1ccc(NC(=O)CCNC(=O)C2CCN(S(=O)(=O)c3ccccc3)CC2)cc1OC	x	x	x	4.5%	x
CC(C)(C)OC(=O)NCc1ccc(CNC(=O)c2nc[nH]c2C(=O)NCc2ccc(CNC(=O)OC(C)(C)C)cc2)cc1	x	x	x	152.6%	x
O=C1CC(c2ccco2)CC(O)=C1C=NCC1NCCc2ccccc21 (stereo unspecified)	10.4µM*	1.0%	-1.3%	-28.1%	u
O=C(NCc1ccccc1)C1=C[C@@H](c2coc3ccccc3c2=O)C[C@@H](OCc2ccc(CO)cc2)O1	u	4.15µM*	2.4%	-10.5%	2.8%
C=C(C)Cn1cnc2c(oc3nc4c(cc32)CCCC4)c1=O	139.9%	11.7µM*	-7.0%	1.8%	-15.0%
Nc1nc(SCC(=O)N2N=C3/C(=C/c4ccco4)CCCC3C2c2ccco2)n[nH]1 (stereo unspecified)	u	x	12.4%	-3.7%	u
CCN1C(=O)[C@H]2[C@@H](c3ccc(-c4cccc(Cl)c4)c(OC)c3)N[C@@](C)(C(=O)OC)[C@H]2C1=O	2.08µM*	1.17µM*	x	0.0%	u
Cc1ccc(C)n1-c1ccc(C(=O)Nc2ccccc2)cc1	u	u	16.2%	-9.3%	25.1µM*
CCOc1ccc(CC2C(=O)NC(=O)N(c3ccc(CC)cc3)C2=O)cc1 (stereo unspecified)	-8.1%	x	7.9%	2.0%	-24.6%
O=C(c1ccc(S(=O)(=O)NCc2ccco2)cc1)N1CCN(Cc2ccccc2F)CC1	u	-9.7%	x	4.0%	-6.7%
O=C(Nc1ccccc1C(F)(F)F)N1CC=C(c2c[nH]c3ccccc23)CC1	x	x	x	x	-13.9%
COc1ccccc1C(C)Nc1nc(-c2cccnc2)nc2ccccc12 (stereo unspecified)	13.1µM*	u	-76.3%	-11.3%	-0.1%
CCOC(=O)c1c(-c2ccccc2)csc1NC(=O)c1ccc(S(=O)(=O)N2CC(C)OC(C)C2)cc1 (stereo unspecified)	10.4µM*	9.28µM*	8.5%	17.9%	-1.5%
CCOc1ccc(NC(=O)CN(C)C(=O)c2csc3c2CCCC3)cc1OCC	13.1µM*	u	x	-6.7%[11.6 µM]	-24.0%
CCc1ccc(S(=O)(=O)ON2C(=O)c3ccccc3C2=O)cc1	10.9%	357.5%	6.1%	0.0%	1.41µM*
SMILES	Pf growth 48h	Pf growth 96h	NS1 function inh	AMA1 RON2 block	Sm TGR inh
O=C(N[C@H]1CCC(=O)N([C@H](CSc2ccc(Br)cc2)Cc2ccccc2)CC1)OCc1ccccc1	x	x	x	-1.0%	x
Cc1cc(OCc2cc(C(=O)NC(C)c3c(C)nn(C)c3C)no2)cc(C)c1Cl (stereo unspecified)	-21.5%	u	-14.6%	-2.3%	-11.8%
O=C(Nc1c(C(=O)N2CCN(c3ccccc3)CC2)oc2ccccc12)c1ccc(Br)o1	x	x	x	x	-1.9%
COC(=O)c1[nH]c2cccc(C)c2c1NC(=O)CN1CCN(C(=O)c2ccco2)CC1	u	11.7µM*	7.9%	-5.0%	u
COCC(C)N1CCC(Oc2cccc(C(=O)NCCc3ccccc3)c2)CC1 (stereo unspecified)	53.2%	-17.2%	19.9%	-10.7%	-3.5%
COc1cc(NC(=O)Cn2cnc3c2c(=O)n(C)c(=O)n3C)c(OC)cc1Cl	x	x	x	x	0.8%
CN(CC(=O)Nc1ccc(N2CCOCC2)cc1)C(=O)CCc1ccccc1Cl	u	-11.4%	x	6.7%	35.5µM*
O=[N+]([O-])CC(=Nc1ccc(F)cc1)N/N=C\c1oc(O)c2ccccc12	61.6%	28.5%	8.9%	x	11.2µM*
O=C(NCc1nc2ccccc2[nH]1)C1=C[C@@H](c2csc3ccccc23)C[C@@H](OCCCCO)O1	2.62µM*	2.08µM*	-36.6%	67.9%	-25.7%
Cc1ccc(NC(=O)c2ccc3nccnc3c2)c(C)c1	69.0%	-23.8%	-0.5%	-8.7%	56.2µM*
Cc1sc(NC(=O)CCl)c(C(=O)c2ccccc2)c1C	13.1µM*	92.2%	-35.9%	-10.4%	7.94µM*
Cc1ccc(NC(=O)Cn2ncn3c(cc4ccccc43)c2=O)cc1C	x	x	x	x	-0.4%
CN(CC(=O)Nc1ccc(N2CCOCC2)cc1)CC(=O)Nc1ccc(N2CCOCC2)cc1	-6.1%	-22.5%	-0.4%	9.9%	-0.6%
COc1ccc(Cc2[nH]n3c(=O)c(Cl)c(C)nc3c2-c2ccccc2)cc1	24.4%	-34.8%	2.1%	-14.3%	x
COc1ccc(OC)c(S(=O)(=O)Nc2ccc(OCC(=O)O)cc2)c1	x	u	u	-3.7%	0.0%
O=C1/C(=C\c2ccccc2)SC(=S)N1CCC(=O)N1CCCCC1CCO (stereo unspecified)	u	u	-18.6%	-4.8%	-11.8%
COC(=O)c1ccc(OCC2c3cc(OC)c(OC)cc3CCN2C(=O)C(C)C)cc1 (stereo unspecified)	x	x	x	x	34.1%
CCOC(=O)C1CCCN(C(=O)c2ccc(CS(=O)(=O)Cc3ccccc3C)o2)C1 (stereo unspecified)	-26.7%	143.2%	u	-15.5%	28.2µM*
COc1ccc(NC(=O)CCn2cnnn2)cc1	x	x	x	x	5.7%
Cc1ccc(S(=O)(=O)Cc2ccc(C(=O)N3CCCCCC3)o2)cc1	x	-1.8%	3.4%	3.3%	15.8µM*
